Results as given in PubChem BioAssay AID588847 (Broad Institute, 2011).
Entries with a potency or affinity are not part of this list. Values without a mark were called inactive.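 How the source made its calls: active means compounds lowering luciferase light with a fitted half-maximal dose at most twice the top tested dose; inconclusive means flat fit inhibiting 30 to 70%, or unreliable fit; inactive means the rest.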

Each compound was assayed against Luciferin 4-monooxygenase (Photuris pensylvanica) (UniProt Q27757) (assay: firefly luciferase enzyme inhibitors, dose response, counter-screen for HSF-1 reporter inhibitor project, biochemical, Cell Titer Glo, luminescence, cherry-picks (AID 588847)). Conditions: ATP; series mostly up to 26 µM; activity change, negative = inhibition: at the top concentration.
Luciferin 4-monooxygenase (Photuris pensylvanica), sequence (Q27757 whole entry, looked up): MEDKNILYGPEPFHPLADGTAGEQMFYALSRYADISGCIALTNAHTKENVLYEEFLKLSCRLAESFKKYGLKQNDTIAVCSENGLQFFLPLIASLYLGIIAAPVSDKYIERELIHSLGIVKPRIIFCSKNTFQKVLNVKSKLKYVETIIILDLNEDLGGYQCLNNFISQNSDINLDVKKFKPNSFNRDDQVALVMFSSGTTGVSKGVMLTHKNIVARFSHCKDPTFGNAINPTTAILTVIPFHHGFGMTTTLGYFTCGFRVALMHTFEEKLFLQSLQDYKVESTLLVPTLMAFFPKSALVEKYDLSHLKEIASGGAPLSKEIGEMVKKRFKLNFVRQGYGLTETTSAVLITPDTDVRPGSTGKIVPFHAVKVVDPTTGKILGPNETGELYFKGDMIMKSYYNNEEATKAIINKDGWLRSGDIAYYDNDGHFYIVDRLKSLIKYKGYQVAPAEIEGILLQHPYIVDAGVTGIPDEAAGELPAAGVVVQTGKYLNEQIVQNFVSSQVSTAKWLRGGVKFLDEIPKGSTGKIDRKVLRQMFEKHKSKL

Row | Structure (SMILES) | activity change, negative = inhibition
1 | O=[N+]([O-])c1nn(-c2ccc3c(c2)OCCO3)n(O)c1=Nc1ccccc1 | -5.15%
2 | COc1cc([C@@H]2c3cc4c(cc3[C@H](O)[C@H]3COC(=O)[C@H]23)OCO4)cc(OC)c1OC | -6.03%
3 | O=C(Nc1ccc(F)cc1F)c1cc2nc3c(c(C(F)(F)F)n2n1)CCCC3 | -7.45%
4 | Cc1nc(SCC(=O)Nc2nc3ccccc3s2)c(C#N)c(C)c1C | -11%
5 | COC(=O)c1ccccc1NC(=O)c1ccc(-c2ccc(Br)cc2)o1 | -19.2%
6 | CC(=O)OCC(=O)[C@@]12OC(C)(C)O[C@@H]1CC1C3C[C@H](F)C4=CC(=O)C=CC4(C)[C@@]3(F)C(O)CC12C (stereo partly drawn) | -5.62%
7 | CC(=O)[C@@]1(O)C(C)CC2C3C=C(C)C4=Cc5c(cnn5-c5ccccc5)C[C@]4(C)C3C(O)C[C@@]21C (stereo partly drawn) | -12.9%
8 | Cc1ccc(C(=O)Nc2sc(C)c(-c3ccccc3)c2C(N)=O)cc1[N+](=O)[O-] | -12.8%
